# BL2 CD40 inh: CD40 pathway inhibition in BL2 cells; inhibition, % at 10 µM; 83,000 compounds, 0.94% hits; AID 1053188; BL2 NF-kB luciferase reporter, CD40L-induced, 4 h;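 active = mean inhibition of at least 50% with a set share of replicates also reaching that level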;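 also: 0% = neutral control wells and 100% = IKK inhibitor VII at 50 µM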
# An asterisk follows results filed as active; [ ] = another dose, or the depositor's remark. Shown is part of a subset that was picked to be rich in hits.
SMILES,BL2 CD40 inh
Cc1ccc(OC(=O)N(C)C[C@H]2OCc3ccccc3-c3c(n(C)c4ccccc34)C(=O)N([C@H](C)CO)C[C@@H]2C)cc1,21[25 µM]
NC(N)=N/N=C/c1cn(-c2ccccc2)nc1-c1cccs1,87*
O=C(Cc1cccnc1)N1CCCCN2[C@@H](CO)[C@@H](c3ccc(C#CC4CCCC4)cc3)[C@@H]2C1,-10[25 µM]
CS(=O)(=O)N1CC2NC(C1)C2c1ccc(Br)cc1 (centres undefined),-5
Clc1ccc(C2=CCCC3CCC2N3)cn1 (centres undefined),-14[25 µM]
COC(=O)C=CC(=O)NC1CCC2(O)C3Cc4ccc(O)c5c4C2(CCN3CC2CC2)C1O5 (centres undefined),5[25 µM]
CC(C)=CCCN1CCC(NC(=O)[C@](O)(c2ccccc2)C2CCCC2)CC1,-2[25 µM]
CC12CCC3C(CCC4C(=O)C(=O)CCC43C)C1CCC2=O (centres undefined),4[25 µM]
O=C(Cc1cccnc1)N1CCCCN2[C@H](CO)[C@H](c3ccc(C#CC4(O)CCCC4)cc3)[C@H]2C1,6[25 µM]
O=C(Cc1ccncc1)N1CCCCN2[C@H](CO)[C@H](c3ccc(C#Cc4ccccc4F)cc3)[C@@H]2C1,-12[25 µM]
O=C1CNC[C@@H]2[C@@H](c3ccc(Br)cc3)[C@H](CO)N12,-17[25 µM]
Oc1ccc2c3c1OC1c4oc5ccccc5c4CC4(O)C(C2)N(CC2CC2)CCC314 (centres undefined),1[25 µM]
O=C(Cc1ccccn1)N1CCCCN2[C@H](C1)[C@@H](c1ccc(Br)cc1)[C@@H]2CO,0[25 µM]
O=C1NC(=O)c2c1c1c3ccccc3[nH]c1c1[nH]c3ccccc3c21,69*[25 µM]
CN(C(=O)Cc1ccccc1)C(CN1CCCC1)c1ccccc1 (centres undefined),6[25 µM]
CC(C)NC(=O)N1C[C@@H]2N[C@H](C1)C2c1ccc(Br)cc1 (some centres undefined),8
CS(=O)(=O)N1C[C@@H]2C(c3ccc(Br)cc3)[C@H](C1)N2CC1CC1 (some centres undefined),3
CN1[C@@H]2CN(CC(F)(F)F)C[C@H]1C2c1ccc(Br)cc1 (some centres undefined),13
CC1CC(C)(O)CC(C(O)CC2CC(=O)NC(=O)C2)C1=O (centres undefined),96*
COC(=O)C1=C(C(=O)OC)C2OC1c1cc3ccccc3cc12,103*
FC(F)(F)CN1C[C@@H]2N[C@H](C1)C2c1ccc(Br)cc1 (some centres undefined),2
COc1cccc(-c2ccc([C@@H]3[C@H]4CN(C(=O)Cc5ccncc5)CCCCN4[C@H]3CO)cc2)c1,-4[25 µM]
